The panel holds about 83,000 compounds, 20% with a hit somewhere; the sample as a whole holds those more often.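 Each cell line was grown in a 96-well plate and treated with one concentration of compound for 48 hours. Values below 10 were considered active.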 The source made the active and inactive calls.
Assays:
Assay in all cases: NCI-60 one-dose screen, 48 h (100 = growth as untreated, 0 = no growth, -100 = all killed)
Settings in all cases: 10 µM unless noted
HCT-15 colon = test system: HCT-15 colon
HT29 colon = test system: HT29 colon
SNB-75 CNS = test system: SNB-75 CNS
SNB-19 CNS = test system: SNB-19 CNS
U251 CNS = test system: U251 CNS
SK-MEL-5 melanoma = test system: SK-MEL-5 melanoma
UACC-62 melanoma = test system: UACC-62 melanoma
LOX IMVI melanoma = test system: LOX IMVI melanoma
SK-MEL-28 melanoma = test system: SK-MEL-28 melanoma
SK-MEL-2 melanoma = test system: SK-MEL-2 melanoma
EKVX NSCLC = test system: EKVX NSCLC
SN12C renal = test system: SN12C renal
UO-31 renal = test system: UO-31 renal
TK-10 renal = test system: TK-10 renal
ACHN renal = test system: ACHN renal
CAKI-1 renal = test system: CAKI-1 renal
CCRF-CEM leukemia = test system: CCRF-CEM leukemia
MOLT-4 leukemia = test system: MOLT-4 leukemia
A498 renal = test system: A498 renal

Measured: growth

COc1cc2nnc3c4cccnc4[nH]c3c2cc1OC
inactive: HCT-15 colon 16% | SNB-75 CNS 51.2% | SNB-19 CNS 75.7% | SK-MEL-5 melanoma 93.5% | UACC-62 melanoma 30.8% | LOX IMVI melanoma 12.8% | SK-MEL-28 melanoma 47.6% | SK-MEL-2 melanoma 80.1% | EKVX NSCLC 73.1% | SN12C renal 33% | TK-10 renal 42.9%
active: HT29 colon -2.61% | U251 CNS 1.26% | UO-31 renal -52.8% | ACHN renal -36.7% | CAKI-1 renal -14.7% | CCRF-CEM leukemia -37.5%

CCCCC/C(C=C(C#N)C#N)=C/c1ccccc1
active: LOX IMVI melanoma 2.03%
inactive: HCT-15 colon 47% | HT29 colon 37% | SNB-75 CNS 96.6% | SNB-19 CNS 67.1% | U251 CNS 34.2% | SK-MEL-5 melanoma 71% | UACC-62 melanoma 48.9% | SK-MEL-28 melanoma 84% | SK-MEL-2 melanoma 82.4% | EKVX NSCLC 106% | SN12C renal 81.1% | UO-31 renal 34.7% | TK-10 renal 105% | ACHN renal 41.6% | CAKI-1 renal 81.4% | CCRF-CEM leukemia 13.9% | MOLT-4 leukemia 13.4%

C=C1c2nc3ccccc3n2C=C(c2ccc(Cl)cc2)N1Cc1ccc(OC)cc1
inactive: HCT-15 colon 67.3% | HT29 colon 88.8% | SNB-75 CNS 103% | SNB-19 CNS 79.1% | U251 CNS 92.8% | SK-MEL-5 melanoma 72.3% | UACC-62 melanoma 68% | LOX IMVI melanoma 87.5% | SK-MEL-28 melanoma 88.9% | SK-MEL-2 melanoma 70.4% | EKVX NSCLC 71.3% | UO-31 renal 52.2% | TK-10 renal 138% | ACHN renal 89.5% | CAKI-1 renal 85.7% | A498 renal 90.5% | CCRF-CEM leukemia 86.3% | MOLT-4 leukemia 64.8%

Cn1cc(-c2nonc2-c2cn(C)c3ccc(F)cc23)c2ccccc21
active: HT29 colon 6.32% | SNB-75 CNS -17.9% | A498 renal -2.88%
inactive: HCT-15 colon 18.8% | SNB-19 CNS 31.6% | U251 CNS 23.5% | SK-MEL-5 melanoma 24.1% | UACC-62 melanoma 30.4% | LOX IMVI melanoma 34.8% | SK-MEL-28 melanoma 63.3% | SK-MEL-2 melanoma 30.6% | EKVX NSCLC 47.6% | SN12C renal 33.8% | UO-31 renal 26.9% | TK-10 renal 60.6% | ACHN renal 38.7% | CAKI-1 renal 26.2% | MOLT-4 leukemia 15.9%

COc1cc(/C=C/C(=O)Nc2cccnc2Nc2ccc(F)cc2)cc(OC)c1OC
inactive: HCT-15 colon 99% | HT29 colon 91.2% | SNB-75 CNS 97% | SNB-19 CNS 91.1% | U251 CNS 70.8% | SK-MEL-5 melanoma 95.8% | UACC-62 melanoma 94.7% | LOX IMVI melanoma 100% | SK-MEL-28 melanoma 103% | SK-MEL-2 melanoma 68.4% | EKVX NSCLC 92.5% | SN12C renal 109% | UO-31 renal 89.2% | TK-10 renal 103% | ACHN renal 102% | CAKI-1 renal 88.6% | CCRF-CEM leukemia 85% | MOLT-4 leukemia 87.5%

CN(C)C(=S)N=Nc1c(O)[nH]c2ccccc12
inactive: HCT-15 colon 31.7% | HT29 colon 28.7% | SNB-75 CNS 48.4% | SNB-19 CNS 18.3% | U251 CNS 17% | LOX IMVI melanoma 14% | SK-MEL-28 melanoma 37.5% | EKVX NSCLC 14.8% | SN12C renal 25.1% | TK-10 renal 28.9% | ACHN renal 16.9%
active: SK-MEL-5 melanoma 4.77% | UACC-62 melanoma -16.9% | SK-MEL-2 melanoma -12.6% | UO-31 renal -19.1% | A498 renal 1.31% | CCRF-CEM leukemia -11.6% | MOLT-4 leukemia -12.4%

O=C(/C=C/c1ccc(C(F)(F)F)cc1)Nc1ccc(C=C2c3ccccc3C(=O)c3ccccc32)cc1
inactive: HCT-15 colon 47.4% | HT29 colon 46.5% | SNB-75 CNS 46.6% | SNB-19 CNS 66.5% | U251 CNS 33.8% | SK-MEL-5 melanoma 44.7% | UACC-62 melanoma 52.2% | SK-MEL-28 melanoma 60.2% | SK-MEL-2 melanoma 25.5% | EKVX NSCLC 53.6% | SN12C renal 89.6% | UO-31 renal 72.6% | TK-10 renal 70.2% | ACHN renal 74.8% | CAKI-1 renal 56.2% | CCRF-CEM leukemia 32.6% | MOLT-4 leukemia 47.5%

O=C(N/N=C/c1ccccc1O)c1ccccc1Nc1ccnc(C(F)(F)F)c1
active: SK-MEL-5 melanoma -64.5% | UACC-62 melanoma -19.1% | LOX IMVI melanoma 7.93% | EKVX NSCLC 3.03% | UO-31 renal 7.98% | ACHN renal 5.8% | CAKI-1 renal -15.9% | A498 renal -5.76% | MOLT-4 leukemia 5.72%
inactive: HCT-15 colon 24.6% | HT29 colon 41.3% | SNB-75 CNS 20.7% | SNB-19 CNS 21.8% | U251 CNS 18.8% | SK-MEL-28 melanoma 28.3% | SN12C renal 26.8% | TK-10 renal 34.3%

CC(=O)O[C@H]1[C@@H]2OC(=O)C(CSc3ccccc3)[C@@H]2C[C@H]2O[C@]2(C)CC/C=C(\C)CCC[C@@H]1C (stereo partly drawn)
inactive: HCT-15 colon 12.8% | HT29 colon 19.5% | SNB-75 CNS 37.1% | SNB-19 CNS 68% | U251 CNS 51.6% | SK-MEL-5 melanoma 47% | UACC-62 melanoma 38.3% | LOX IMVI melanoma 28.4% | SK-MEL-28 melanoma 37.7% | SK-MEL-2 melanoma 35.6% | SN12C renal 31.6% | UO-31 renal 11.7% | ACHN renal 33.5% | A498 renal 116% | CCRF-CEM leukemia 52.4%
active: TK-10 renal -5.98% | CAKI-1 renal 2.92%
